Mtb FBA inh = inhibits M. tuberculosis FBA enzyme. P9WQA3. purified M. tuberculosis FBA, fluorescence read-out. inhibition, % at 1 µM. 360,000 tested, 2.3% active;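 also: 0% = vehicle and 100% = reference inhibitor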
RecA splice inh = Mtb RecA intein splicing inhibition; P9WHJ3; cell-free RecA intein splicing, fluorescence; inhibition, % (test concentration not listed); 290,000 tested, 0.75% active; in the data active = inhibition above about 30%;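 also: 0% = vehicle wells and 100% = reference inhibitor control wells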
Mtb UGM inh = inhibitors of M. tuberculosis UDP-galactopyranose mutase. AID 504406. 320,000 tested, 0.06% active. inhibition, % at 10 µM. P9WIQ1. purified UGM, fluorescence polarization probe displacement; in the data active = inhibition above about 10%, passing the limit was not always enough
Rv3671c inh = Rv3671c (M. tuberculosis) protease inhibition | inhibition, % at 5.96 µM | 320,000 tested, 0.048% active; in the data active = inhibition above about 38%;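 also: extracellular domain of Rv3671c used as enzyme; 0% = enzyme with DMSO and 100% = no enzyme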
GDH-TPI counter-1 = counter-screen for M. tuberculosis FBA inhibitors: GDH-TPI coupled enzymes; GDH-TPI coupled enzyme counterscreen, NADH absorbance; inhibition, % at 4.8 µM; 360,000 tested, 1.2% active; AID 588335; in the data active = inhibition above about 30%;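 also: 0% = DMSO wells and 100% = wells lacking the enzyme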
Mtb bLac sens = beta-lactam sensitization of Mtb H37Rv; inhibition, % at 25 µM; M. tuberculosis H37Rv growth with meropenem, percent inhibition; 330,000 tested, 0.27% active; call rule not given here;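 also: growth measured after seven days incubation then overnight dye step; 0% = bacteria only wells and 100% = bacteria with antibiotic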
Mtb FBA inh conf = confirmation of M. tuberculosis fructose-bisphosphate aldolase inhibitors | shares compounds with Mtb FBA inh | inhibition, % at 1 µM | 5,600 tested, 78% active | purified M. tuberculosis FBA, fluorescence read-out;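 also: 0% = vehicle wells and 100% = reference inhibitor wells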
GDH-TPI counter-2 = inhibits GDH-TPI coupling enzymes, flagging Mtb FBA hits; shares compounds with Mtb FBA inh; GDH-TPI coupled enzyme counterscreen, fluorescence; inhibition, % at 1 µM; 5,600 tested, 81% active; in the data active = inhibition above about 10%
Starred values were filed as active, the others as inactive; ? = inconclusive; . = no result shown; + = active, no number. Compounds with a hit are over-represented: about 4% of the library has one in this group of screens. Rule as the data show it, unless noted: active = inhibition above about 27%; inactive = the rest.

SMILES	Mtb FBA inh	RecA splice inh	Mtb UGM inh	Rv3671c inh	GDH-TPI counter-1	Mtb bLac sens	Mtb FBA inh conf	GDH-TPI counter-2
CC1=NN(c2ccccc2)C(=O)/C1=C/c1ccc(-c2ccc(C)c(C(=O)O)c2)o1	.	3	2	-19	.	15	.	.
Cc1ccccc1-n1c(SCC(=O)NCC2CCCO2)nc2c([nH]c3ccccc32)c1=O (stereo not given)	2	1	-1	2	7	6	.	.
COc1cc(/C=N/Nc2nc3ccccc3[nH]2)cc(OC)c1O	-5	9	-2	21	23	3	.	.
Cc1ccc(-c2nc3ccccc3[nH]2)s1	58*	4	-4	-2	30	-9	68*	63*
Cc1oc2cc3oc(=O)c(CC(=O)N[C@@H](C)C(=O)NC(Cc4ccc(Cl)cc4)C(=O)O)c(C)c3cc2c1C (stereo not given in full)	5	-4	-2	-2	9	3	.	.
Cc1cc(-c2ccccc2)n2nc(C)c(C#N)c2n1	27*	1	-2	-1	7	-6	+	+
Nc1ccccc1C(=O)NCc1ccco1	52*	0	1	.	1	-4	83*	59*
COC(=O)c1c(C)c2c(C)cc3ccccn3c-2c1C(=O)OC	2	-6	2	21	20	0	.	.
COc1ccc(-c2ccc(-c3nc4ccc(C)cn4c3NC3CCCCC3)cc2OC)cc1	54*	-2	-4	2	19	17	+	185*
COc1ccc(-c2csc(-c3ccc(C(=O)O)cc3)n2)cc1	49*	1	5	-4	22	54	58*	43*
COc1ccc(-c2cc3nc(-c4ccccc4)cc(N4CCN(C(=O)c5ccoc5)CC4)n3n2)cc1	56*	.	.	.	12	.	48*	36*
CCOC(=O)C(C)Oc1ccc2c(CC)cc(=O)oc2c1C (stereo not given)	31*	6	3	4	2	97	74*	72*
CCCn1c(=O)[nH]c(=O)c2c1nc(-c1ccc(OC(F)(F)C(F)C(F)(F)F)cc1)n2CCOC (stereo not given)	16	-2	-1	-17	-1	17	.	.
O=C(OCc1cn(-c2ccc(Cl)cc2)nn1)c1ccccc1	0	1	-3	-9	-7	5	.	.
CCN(CC)c1ccc(C2C(C(=O)OCCOC(C)C)=C(C)NC3=C2C(=O)CCC3)cc1 (stereo not given)	1	-32	-1	-5	11	-6	.	.
Cc1cc(=O)oc2cc(OCC(=O)N3c4ccccc4NC(=O)C3(C)C)ccc12	34*	.	2	-2	15	0	107*	87*
CCN(CC)S(=O)(=O)c1ccc(S(=O)(=O)N2CCC(N3CCCCC3)CC2)cc1	5	1	1	5	3	-4	.	.
CC1(C)CC(=O)c2cc(OCC(=O)N3CCN(c4ccccc4F)CC3)ccc2O1	18	-9	3	-2	7	0	.	.
COCCCNc1nc2ccccc2nc1NS(=O)(=O)c1ccc(OC)cc1	30*	-3	4	0	25	?	71*	65*
CCCc1cc(=O)oc2cc(C)cc(OC(C)C(=O)NCC(O)c3ccccc3)c12 (stereo not given)	76*	0	0	0	2	3	3	0
CN(C)CCCn1c(SCC(=O)Nc2nccs2)nnc1-c1ccncc1	0	-1	-2	-5	-1	6	.	.
CC(Sc1nnnn1C)C(=O)Nc1cc(S(=O)(=O)N2CCCCC2)ccc1Cl (stereo not given)	-1	.	3	-6	7	-9	.	.
CCCCn1c(SCC(=O)c2c(N)n(C3CC3)c(=O)[nH]c2=O)nc2cc(S(N)(=O)=O)ccc21	-1	.	.	.	3	.	.	.
Cn1c(=O)[nH]c2c(nc(-c3ccc(Cl)cc3)n2C)c1=O	28*	-1	0	0	-4	2	3	1
O=C(NCCCCO)c1ccc2c3c(cccc13)CC2	64*	2	-1	4	7	1	-2	-3
Cc1ccc(C(=O)N/N=C/c2cc(Br)ccc2O)cn1	4	.	-1	5	17	2	.	.
CNc1nc(-c2ccccc2)c2sccc2n1	78*	.	.	.	17	.	8	-4
O=C(/C=C/c1ccccc1Cl)Nc1cccc(S(=O)(=O)NC2=NCCCCC2)c1	-1	6	-1	-43	0	-1	.	.

High-throughput results as filed in PubChem BioAssay.
